Sampled rows, rich in hits. Any-hit rate of the full collection: about 19%.
DT40 TDP1 no CPT: qHTS for Inhibitors of human tyrosyl-DNA phosphodiesterase 1 (TDP1): qHTS in cells in absence of CPT | Potency, µM (doses to about 46.2 µM), inactives show top-dose activity change, negative = growth inhibition, actives largely listed as inhibitors | DT40 Tdp1-/- hTDP1 cells, no CPT, ATP luminescence, 48 h | actives 15% (n = 420,000); further: potency means the concentration at half of the fitted maximal effect; nearly all actives have a fitted effect of over 55% in size
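No-CPT arm: Tdp1-/-;hTDP1 DT40 cells (400/well) plus compounds, incubated ≥48 hr at 37 °C. Readout CellTiter-Glo luminescence.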
DT40 TDP1 CPT: DT40-hTDP1 cell growth loss with CPT. chicken DT40 Tdp1-/-;hTDP1 cells + 20 nM CPT, ATP luminescence, 48 h. Potency, µM (series often up to 46.2 µM), for the others: at the highest dose activity change, negative = growth inhibition, actives largely listed as inhibitors. actives 12% (n = 420,000); further: potency means the concentration at half of the fitted maximal effect; nearly all actives have a fitted effect of over 55% in size
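Chicken DT40 Tdp1-/- cells complemented with human TDP1, 400 cells/well, exposed to compounds plus 20 nM camptothecin for at least 48 h at 37 C; viability read as ATP content by CellTiter-Glo luminescence.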
ELG1 repair inh: inhibitors of ELG1-dependent DNA repair in HEK293T cells | HEK293T ELG1-luciferase reporter, luminescence, 16 h; DNA damage induced by 5-fluorouridine | Potency, µM (highest dose often 46.1 µM), for the others: top-dose activity change, negative = inhibition, actives largely listed as inhibitors | actives 2.3% (n = 330,000) | AID 504467; further: potency means the concentration at half of the fitted maximal effect; nearly all actives have a fitted effect of over 55% in size
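Overnight (16 hr) co-exposure of 2,000 cells/well to 5-fluorouridine and compound at 37 °C preceded detection. Luciferase was quantified via ONE-Glo luminescence; loss of signal denotes inhibition.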
HT1080NT lethal: kills 2HG-producing HT-1080-NT fibrosarcoma cells; HT-1080-NT fibrosarcoma viability, CellTiter-Glo ATP luminescence, 48 h; Potency, µM (top dose mostly 46.1 µM), for inactives: top-dose activity, negative = less viability, usual class: cytotoxic; actives 1.6% (n = 360,000); AID 686970;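 further: NT is the 2HG producing partner of a matched IDH1 knockdown line; potency means the concentration at half of the fitted maximal effect; 0% = DMSO-treated cells and -100% = media-only wells without cells; nearly all actives have a fitted effect of over 55% in size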
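A 48-hour cytotoxicity screen used HT-1080-NT cells plated 2 hours before compound delivery. ATP-based CellTiter-Glo luminescence measured viability, normalized to DMSO and no-cell controls.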
IL1B secr inh: inflammasome signaling inhibition, IL-1 beta readout; THP-1 LPS/ATP IL-1B secretion, AlphaLISA, 16 h; active compounds read low; activity change, % at 57.5 µM; actives 4.7% (n = 360,000); AID 743279; in the data active means activity change below about -50%; inconclusive means mostly about -30% to -49%
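Secreted IL-1B measured by AlphaLISA bead assay after 16 h compound exposure of THP-1 cells; compounds (final up to 57.5 uM) added 1 h before LPS (250 ng/mL) and ATP (1.25 mM) stimulation; lower signal means less secretion.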
HT1080 IDH1KD tx: kills HT-1080 cells with IDH1 knockdown. actives 2% (n = 360,000). AID 686971. HT-1080 IDH1 knockdown viability, ATP luminescence, 48 h. Potency, µM (highest dose often 46.1 µM), for inactives: top-dose activity, negative = toxicity, actives largely listed as cytotoxic;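 further: potency means the concentration at half of the fitted maximal effect; 0% = DMSO wells and -100% = cell-free medium wells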
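Using the IDH1-knockdown HT-1080 line run in the same batch and compound series as the NT line, viability after 48 h at 37 °C was determined by CellTiter-Glo luminescence and expressed as % activity.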
* hit, by the source's call; i = inactive; ? = inconclusive; . = no result given; ! = a repeat was not active; [ ] = remark or other dose. Unless noted, the call rests on the fitted dose curve; in most records, active means well fitted curve in the direction sought with a large enough effect; inconclusive means small, poorly fitted or top-dose-only effect, or another doubt; inactive means no such curve, though single readings can be large; an effect the other way counts as inactive or inconclusive. Unless noted, on the % scale 0 is the no-effect control and ±100 the full control effect.

SMILES	DT40 TDP1 no CPT	DT40 TDP1 CPT	ELG1 repair inh	HT1080NT lethal	IL1B secr inh	HT1080 IDH1KD tx
COCCCn1c(SCC(=O)Nc2ccccc2OC)nc2c(sc3ccccc32)c1=O	26µM*	23µM*	.	.	.	.
Cc1ccc(/C=N/NC(=O)c2cc(-c3cccnc3)nc3ccccc23)cc1	1.5µM*	2.1µM*	-13%	1.5µM*	77	1.3µM*
O=[N+]([O-])c1ncccc1OCc1ccccc1Br	?	-9%	-4%	0%	-17	-1%
CCN1CCc2c(sc(NC(=O)c3ccc(S(=O)(=O)N(C)CC4CCCO4)cc3)c2C(N)=O)C1 (stereo not drawn)	21µM*	-36%	-4%	-3%	i	-10%
CCCCN(C(=O)c1ccc(NC2CC2)c([N+](=O)[O-])c1)c1c(N)n(CC(C)C)c(=O)[nH]c1=O	3%	-23%	4%	1%	?	-6%
COC(=O)c1ccc(/C=C/C(=O)OCC(=O)Nc2sccc2C(N)=O)cc1	?	?	?	-6%	-20	-18%
O=C1/C(=C\c2ccc(O)c(O)c2)N=C2CCCCCN12	?	23µM*	?	-17%	38	-22%
Cc1cccc(NC(=O)c2ccccc2NC(=O)c2ccccc2)n1	18µM*	?	?	-16%	16	-12%
CCC1CN(S(=O)(=O)c2cc(-c3cc(C)no3)ccc2OC)c2cc(C)ccc2O1 (stereo not drawn)	23µM*	18µM*	?	-11%	-1	-13%
CCOC(=O)c1ccc(NC(=O)CCc2c(C)nc3cc(-c4ccc(OC)cc4OC)nn3c2C)cc1	?	4%	.	.	.	.
O=c1c(O)c(-c2cc(O)c(O)c(O)c2)oc2cc(O)cc(O)c12	18µM*	11µM*!	13%	2%	-18	0%
CC(=O)c1cccc(NC(=O)C(=O)c2cn(CC(=O)N3CCCCC3)c3ccccc23)c1	23µM*	26µM*	?	-1%	-13	-5%
O=C(O)c1ccc2c(c1)N(Cc1ccc(F)cc1)C(=O)c1ccccc1S2	-19%	-1%	21%	-9%	6	8%
S=C(Nc1ccccc1)Nc1ccc2cn[nH]c2c1	-12%	-29%	25%	19%	?	29%
CC(=O)N1c2ccc(S(=O)(=O)NCC3CCC(C(=O)Nc4cccc(F)c4)CC3)cc2CC1C (stereo not drawn)	12µM*	3.3µM*	.	.	.	.
C/C(=N\NC(=O)c1ccccc1Cl)c1ccccn1	2.9µM*	2.9µM*	?	?	117	?
CC(C)Cn1c(SCC(=O)N2CCCc3ccccc32)nc2ccccc2c1=O	18µM*	16µM*	?	-26%	-66*	-30%
COc1ccccc1NC(=O)C(C)Sc1nnc2ccc3ccccc3n12 (stereo not drawn)	?	21µM*	.	.	.	.
COc1ccc(CN(C)c2ccc(-c3nc(C)no3)cc2[N+](=O)[O-])cc1	8.2µM*	10µM*	.	.	.	.
NS(=O)(=O)c1ccc(CCNC(=O)CN2CCC(Cc3ccccc3)CC2)cc1	16µM*	?	?	-13%	-11	?
Cc1oc2ncn(CC(C)C)c(=O)c2c1C(=O)NCc1cccc(Cl)c1	16µM*	16µM*	.	.	.	.
COc1cc(/C=C/C(=O)OCC(=O)N2CCC(Cc3ccccc3)CC2)ccc1O	15µM*	?	?	-29%	-70*	?
Cc1ncc2c(c1CNS(=O)(=O)N(C)C)CCN(C(=O)c1c(F)cccc1F)C2	-10%	6%[9.04 µM]	.	.	.	.
Cc1nnc(N/N=C/c2ccc(Br)cc2)n1N	6%	?	?	?	0	23µM*
CCN1CCN(Cc2ccc(NC(=O)c3ccc(C)c(NC(=O)c4ccc5n[nH]nc5c4)c3)cc2C(F)(F)F)CC1	-1%	-1%	-2%	-3%	-7	-7%
